Screening results deposited in PubChem by National Center for Advancing Translational Sciences (NCATS).
Sampled rows, rich in hits. Any-hit rate of the full collection: about 14%.
HCMV inh – inhibitors of human cytomegalovirus | HFF cells, HCMV-luciferase reporter, 72 h; active compounds read low | actives 4.5% (n = 410,000) | activity change, negative = inhibition, % at 57.5 µM; in the data active means activity change below about -60%; inconclusive means no clear call, values can overlap the other calls; inactive means above about -39%
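Inhibition of viral replication was scored as loss of reporter luminescence in HFFs infected with HCMV-luciferase (MOI 1 PFU/cell) for 72 h; compounds tested at 2 doses, normalized to buffer and Salinomycin controls.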
Pf growth 96h – P. falciparum growth inhibition at 96 hours; P. falciparum luciferase reporter growth, 96 h; Potency, µM (titrated, usually from 28.7 µM), without a hit: at the top dose activity change, negative = inhibition, most hits filed as inhibitors; actives 6.9% (n = 320,000); AID 504834; further: potency means the concentration at half of the fitted maximal effect
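Two parasite generations (96 h, 37 C, 5% CO2) of compound exposure in infected erythrocytes (0.05% parasitemia, 2% hematocrit). Luciferase-reporter P. falciparum; decreased luminescence indicates inhibited growth, aimed at apicoplast-acting delayed death.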
FBPA Giardia inh – blocks Giardia fructose-bisphosphate aldolase activity; A8B2U2; purified Giardia FBPA; Potency, µM (titrated, usually from 59.6 µM), without a hit: top-dose activity, negative = inhibition, usual class: inhibitors; actives 0.71% (n = 290,000); AID 2451; further: potency means the concentration at half of the fitted maximal effect; nearly all actives have a fitted effect of over 55% in size
Target sequence (A8B2U2 whole entry, looked up): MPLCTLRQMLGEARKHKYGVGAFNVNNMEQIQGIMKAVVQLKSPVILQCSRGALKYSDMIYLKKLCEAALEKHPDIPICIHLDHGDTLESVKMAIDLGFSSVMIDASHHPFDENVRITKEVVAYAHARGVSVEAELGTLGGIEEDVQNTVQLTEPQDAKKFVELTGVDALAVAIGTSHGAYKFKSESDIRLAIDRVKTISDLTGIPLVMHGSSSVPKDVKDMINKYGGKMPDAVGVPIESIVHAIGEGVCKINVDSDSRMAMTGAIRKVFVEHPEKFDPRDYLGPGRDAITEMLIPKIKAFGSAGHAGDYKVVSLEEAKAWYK
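40 nM FBPA preincubated 10 min at RT with compound (up to 57.5 uM final), then substrate plus GAPDH/TPI/NAD/arsenate coupling and diaphorase/resazurin added. Fluorescence read after 20 min at RT, 525/598 nm.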
Sm TGR inh – blocks Schistosoma mansoni thioredoxin glutathione reductase. Potency, µM (titrated, usually from 114 µM), without a hit: at the highest dose activity change, negative = inhibition, hits mostly inhibitors. Q962Y6. purified TGR, DTNB reduction, TNB absorbance 405 nm. actives 3% (n = 360,000). AID 485364; further: potency means the concentration at half of the fitted maximal effect; nearly all actives have a fitted effect of over 60% in size
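First, TGR (20 nM dispensed) and NADPH were mixed with compound. Second, a 15 min room-temperature incubation followed. Third, further NADPH and then DTNB were added to start the reaction. Finally, TNB absorbance was monitored kinetically.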
Pf growth 48h – P. falciparum growth inhibition at 48 hours (one generation); P. falciparum luciferase growth in erythrocytes, 48 h; Potency, µM (titrated, usually from 28.7 µM), without a hit: top-dose activity change, negative = inhibition, actives largely listed as inhibitors; actives 5.9% (n = 310,000); AID 504832; further: potency means the concentration at half of the fitted maximal effect
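Erythrocytes infected with P. falciparum carrying an integrated firefly luciferase reporter (2% hematocrit, 0.1% parasitemia final) were exposed to compounds in RPMI 1640 with 0.5% Albumax at 37 C, 5% CO2. Growth inhibition was scored as reduced luminescence.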
Numbers without * were called inactive; ? = inconclusive; . = no result shown; ! = repeats disagree; [ ] = remark or other dose. Unless noted, the call rests on the fitted dose curve; in most records, active means well fitted curve in the direction sought with a large enough effect; inconclusive means small, poorly fitted or top-dose-only effect, or another doubt; inactive means no such curve, though single readings can be large; an effect the other way counts as inactive or inconclusive. On the % scale 0 is the no-effect control and ±100 the full control effect.

SMILES | HCMV inh | Pf growth 96h | FBPA Giardia inh | Sm TGR inh | Pf growth 48h
COc1ccccc1NC(=O)Cn1c(=O)n(CCc2ccccc2)c(=O)c2c3c(sc21)CN(C(C)=O)CC3 | -92* | . | . | 2% | .
COC(=O)c1c(C)[nH]c2ccccc12 | -15 | . | . | . | .
O=C(c1cccnc1)N1C[C@H]2[C@@H](c3ccccc31)[C@@H](CO)N2C(=O)Nc1ccccc1Cl | 0 | . | . | . | .
O=C1NC(c2ccccc2)=C(c2ccccc2)C1=O | -15 | 10µM* | -13% | -10% | 16%
Cc1ccc(NC2=NC3(CCCC3)N=C(N)N2)c(C)c1 | 47 | 204% | 0% | 9% | ?
CCOc1ccc(N(C)S(=O)(=O)c2ccc3c(c2)CCCN3C(C)=O)cc1 | -18 | . | . | 6% | .
COc1ccc(N(C(=O)COc2ccccc2OC)S(=O)(=O)c2ccc(Cl)cc2)cc1 | 16 | . | . | -14% | .
Cc1cc(-n2c(SCc3ccccc3F)nc3n[nH]c(C)c3c2=N)ccc1Cl | -34 | 4.7µM* | -11% | 5% | ?
CCOC(=O)C1=CCN(S(=O)(=O)c2ccc(C)cc2)C1c1cccc(Cl)c1 (centres undefined) | -30 | . | . | . | .
CC12CCC(C/C1=N\N=C1\NC(=O)/C(=C\c3cccc(Br)c3)S1)C2(C)C (centres undefined) | -30 | 13µM* | 0% | 0% | ?
CCOC(=O)c1c(O)c2cc(Cl)ccc2n(CC)c1=O | -8 | ? | -26% | 6% | -20%
CCCCn1c(N)c(N(CC(C)C)C(=O)C2CCN(S(=O)(=O)c3ccc(C)c(C)c3)CC2)c(=O)[nH]c1=O | 17 | 2.3µM* | -2% | 16% | 2.6µM*
COc1ccc(-c2nn3c(=O)cc(CN4CCN(C(=O)Nc5cc(C)ccc5C)CC4)nc3s2)cc1 | 4 | . | . | 2% | .
CC(=O)c1ccc(NC(=O)Nc2sc(NS(=O)(=O)c3ccccc3)nc2C)cc1 | 3 | 31% | ? | 35µM* | ?
COCCCn1c(SCC(=O)Nc2ccc(C)cc2)nc2ccccc2c1=O | -71* | 25% | -8% | 8% | 25%
COC(=O)c1sccc1NC(=S)N1CCN(C)CC1 | 11 | ? | 1% | 1% | ?
CN(C)CCCNc1nc(N)c([N+](=O)[O-])c(NC2CCCCC2)n1 | 0 | -28% | -5% | 12% | -20%
CN(c1ncnc(N)c1[N+](=O)[O-])C1CCS(=O)(=O)C1 (centres undefined) | -74* | -1% | 0% | 1% | -4%
Cc1ccc(CN2CCC(CNC(=O)Nc3ccc(C)c(C)c3)C2)cc1 (centres undefined) | -34 | . | . | 4% | .
S=C(NC1CC1)N1CCN(c2ccc(Cl)cc2)CC1 | -4 | 0% | 1% | 19% | -6%
CCN(CC)C(=O)c1cc([N+](=O)[O-])cc2c1-c1ccc([N+](=O)[O-])cc1C2=C(C#N)C#N | 28 | ? | 7.1µM* | 4µM* | 15µM*
COC(=O)[C@@H]1[C@@H](CO)[C@@H]2Cn3c(ccc(Br)c3=O)[C@H]1N2S(=O)(=O)c1ccccc1F | -6 | . | . | . | .
COc1cc(OC)c2c(c1C(CCN1CCOCC1)c1ccc(N(C)C)cc1)OC(=O)CC2c1ccc(N(C)C)cc1 (centres undefined) | 20 | ? | -8% | -16% | 10µM*
CCOc1ccc(-c2nnc(SCC(=O)NCc3ccc(Cl)cc3)o2)cc1 | 10 | . | . | 14µM* | .
c1ccc(C2=NC(c3ccccc3)N=C(c3ccccc3)N2)cc1 | 21 | -26% | 3% | -18% | ?
SMILES | HCMV inh | Pf growth 96h | FBPA Giardia inh | Sm TGR inh | Pf growth 48h
COC(=O)[C@@H](c1ccccc1)N(C)S(=O)(=O)c1cccc(S(=O)(=O)N(C)[C@@H](C(=O)OC)c2ccccc2)c1 | -11 | ? | -4% | -10% | 13µM*
Cc1ccc(S(=O)(=O)NCc2ccccc2)cc1C(=O)N1CCCCCCC1 | -19 | 0% | . | 3% | -12%
COC(=O)C1=C(C)NC(=O)C1(NC(=O)c1cc(OC)c(OC)c(OC)c1)C(F)(F)F (centres undefined) | 1 | . | . | 1% | .
COCCn1cnc2c1c(=O)n(CC(=O)NC(=O)NC(C)(C)C)c(=O)n2Cc1ccccc1 | -34 | 0.26µM* | 2% | -10% | ?
O=C(Nc1ccccn1)c1ccc2nc(-c3ccccc3)c(-c3ccccc3)nc2c1 | . | 9% | -4% | . | 2%
O=C(CNS(=O)(=O)c1ccccc1)NCc1ccco1 | 24 | -27% | -1% | ? | 7%
O=C(Nc1ccccn1)c1ccc(Cl)c(S(=O)(=O)N2CCc3ccccc32)c1 | -93* | ? | . | -13% | ?
COc1ccc2nc(N/C(N)=N/C(=S)Nc3c(C)cccc3C)nc(C)c2c1 | -71* | ? | -4% | 6% | ?
O=C(NCC1CCN(Cc2cccc(Cl)c2)CC1)Nc1ccc(Cl)cc1 | ? | 6% | -1% | 2% | 12%[0.00184 µM]
CC(C)C[C@@H](CN1CCCC1CN1C(=S)NC[C@@H]1Cc1ccccc1)N1C[C@H](Cc2ccc(O)cc2)N(CC2CCCCC2)C1=S (some centres undefined) | -73* | . | . | . | .
CCCC(=O)NC(c1ccccc1Cl)c1c(O)ccc2ccccc12 (centres undefined) | -16 | 22% | -16% | -21% | 10µM*
CC(NCC(=O)Nc1ccccc1C(=O)NC1CC1)c1ccc(F)cc1F (centres undefined) | -18 | -30% | . | -4% | ?
Cc1cccc(C(=O)Nc2ccc3oc(-c4ccncc4)nc3c2)c1 | ? | . | . | -8% | .
Cc1ccc(NC(=S)Nc2cccnc2)c(S(=O)(=O)N2CCCCC2)c1 | -75* | ? | -9% | 14µM* | -1%
COc1ccc(S(=O)(=O)Nc2ccc3c(c2)C(=O)N([C@H](C)CO)C[C@H](C)[C@@H](CN(C)S(=O)(=O)c2cn(C)cn2)OCCCC[C@H](C)O3)cc1 | 22 | . | . | . | .
C#CCOCCOCCOCCNc1nc(N2CCN(C(=O)[C@H](C)n3cc(CCC(=O)O)nn3)CC2)nc(N2CCN(C(=O)[C@H](CCCCN)n3cc(CCCC)nn3)CC2)n1 | 2 | . | . | . | .
C/C(=N\NC(=S)Nc1ccc(C)c(C)c1)c1ccc(N2CCOCC2)cc1 | -61* | 3.7µM* | 0% | -3% | 12µM*
Cc1cnc2nc(-c3ccccc3)ccc2c1 | 57 | . | . | . | .
CCN(c1ccccc1)S(=O)(=O)c1cc(C(=O)Nc2ccc(F)c(F)c2)ccc1F | -91* | -14% | 2% | -1% | ?
O=[N+]([O-])c1cc([N+](=O)[O-])c(Oc2cc(Cl)ccc2Cl)cc1NC1CCCCCCC1 | -33 | ? | 2% | ? | ?
O=C(CCN1C(=O)/C(=C\c2ccccc2)SC1=S)Nc1ccc(C(=O)O)cc1 | -8 | -11% | 3% | 2% | 28%
COc1ccc(Cl)cc1NC(=S)N(Cc1cccnc1)Cc1ccco1 | -34 | -8% | -12% | -1% | 10µM*
COC(=O)c1cccc(NC(=O)CSc2nncn2-c2ccccn2)c1 | -30 | 10% | 9% | 9% | 10%
CC1Cc2cc(S(=O)(=O)N3CCN(c4ccc(Cl)cc4)CC3)ccc2N1C(=O)C1CC1 (centres undefined) | -26 | 15µM* | 5% | -5% | ?
CCCCCCCCN1C(=O)[C@H](CC(=O)N2CCN(C(=O)c3ccco3)CC2)C[C@@]2(C(=O)OC)CCCCC=C12 | -12 | . | . | . | .
